An excerpt weighted towards active compounds, which were near 2.9% of everything screened.
POLH inh = qHTS for Inhibitors of Polymerase Eta; DNA polymerase eta (Homo sapiens), Q9Y253; recombinant Pol eta, fluorescent DNA replication assay; Potency, µM (series often up to 114 µM), inactives show at the highest dose activity change, negative = inhibition, usual class: inhibitors; 390,000 compounds, 1.2% hits; also: potency is read from the fitted curve at half-maximal effect; % is scaled to controls: 0 for no effect and ±100 for the full control effect
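Pol eta at 10 nM preincubated with compounds 15 min at room temperature; reaction started with fluorescent substrate (50 nM final) and read kinetically at 0 and 10 min.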
POLB inh = qHTS Assay for Inhibitors of DNA Polymerase Beta; P06746; Pol beta primer extension/strand displacement, fluorescence kinetic; Potency, µM (doses to about 114 µM), without a hit: at the highest dose activity change, negative = inhibition, actives largely listed as inhibitors; 340,000 compounds, 1.3% hits; also: potency is read from the fitted curve at half-maximal effect; % is scaled to controls: 0 for no effect and ±100 for the full control effect
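Pol beta (10 nM) was preincubated with compound for 15 min at room temperature. The reaction was then started with 50 nM substrate and read immediately and after a further 10 min at room temperature.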
ALOX12 inh = Primary qHTS assay for inhibitors of human arachidonate 12S-lipoxygenase (ALOX12): Round 2. Polyunsaturated fatty acid lipoxygenase ALOX12 (Homo sapiens), P18054. Potency, µM (top dose mostly 108 µM), for the others: at the top dose activity change, negative = inhibition, most hits filed as inhibitors. 580,000 compounds, 1.1% hits. purified 12hLO, xylenol orange hydroperoxide absorbance. AID 1671190, 2021; also: potency is read from the fitted curve at half-maximal effect; % is scaled to controls: 0 for no effect and ±100 for the full control effect
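Purified human 12hLO (150 nM final) in 25 mM Hepes, 0.01% Triton X-100, pH 7.0 was preincubated 15 min at room temperature with compound. Then 40 uM arachidonic acid was added, 30 min. Hydroperoxide was read by Fe-XO absorbance ratio 573/405 nm.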
Pol iota inh = qHTS for Inhibitors of Polymerase Iota; DNA polymerase iota (Homo sapiens), Q9UNA4; Pol iota fluorescent replication assay, 10 min; Potency, µM (top dose mostly 115 µM), without a hit: at the top dose activity, negative = inhibition, actives largely listed as inhibitors; 390,000 compounds, 1% hits; also: potency is read from the fitted curve at half-maximal effect
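Pol iota at 10 nM preincubated 15 min with compounds at room temperature; reaction started with fluorescent substrate, 50 nM final. Fluorescence read kinetically at 0 and 10 min; buffer-only wells as negative control.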
PI5P4Ka inh = qHTS for Inhibitors of phosphatidylinositol 5-phosphate 4-kinase (PI5P4K); 330,000 compounds, 1.2% hits; max response, %; PI5P4Kalpha enzyme, ADP-Glo luminescence, 60 min; hits give low values; active = max response of -50% or lower; inconclusive = between -30% and -50%; inactive = -30% or higher; also: value at the top dose of about 77 µM; % is scaled to controls: 0 for no effect and ±100 for the full control effect
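Single end-point luminescence (ADP-Glo) quantified ADP from PI5P4Kalpha turnover; ATP 5 microM final, 1 h at RT, 0.1% CHAPS and 0.28 mM EGTA in HEPES pH 7.4.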
Pol kappa inh = qHTS for Inhibitors of Polymerase Kappa. DNA polymerase kappa (Homo sapiens), Q9UBT6. AID 588579, 2011. purified Pol kappa, fluorescent DNA synthesis assay, 10 min. 400,000 compounds, 0.53% hits. Potency, µM (series often up to 107 µM), for inactives: at the highest dose activity, negative = inhibition, hits mostly inhibitors; also: potency is read from the fitted curve at half-maximal effect; % is scaled to controls: 0 for no effect and ±100 for the full control effect
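Pol kappa 10 nM + cpd, 15 min RT; start w/ substrate 50 nM final; fluorescence kinetic read, 0 and 10 min. Neg ctrl: buffer, no enzyme.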
An asterisk follows results filed as active; ? = inconclusive; . = not tested or not shown; [ ] = remark or other dose. Unless noted, calls follow the shape of the dose curve; as a rule, active = well fitted inhibition curve with a large enough effect; inconclusive = small, poorly fitted or top-dose-only effect, or another doubt; inactive = no such curve, though single readings can be large or run the other way.

SMILES	POLH inh	POLB inh	ALOX12 inh	Pol iota inh	PI5P4Ka inh	Pol kappa inh
CCC(C(=O)Nc1cccc(OC)c1)n1nnc(C(=O)OC)c1C(=O)OC (centres undefined)	.	.	-5%	.	.	.
NS(=O)(=O)c1cccc2c1c([N+](=O)[O-])cc1[nH]c(=O)c(=O)[nH]c12	.	.	?	.	.	21µM*
Cc1nc([C@@H]2CN(S(=O)(=O)c3ccc4c(c3)CCCC4)C[C@H]2C(N)=O)n[nH]1	.	.	27%	.	.	.
CC(Sc1nnc(-c2cccs2)n1C1CC1)C(=O)N(C)Cc1ccccc1 (centres undefined)	.	.	7%	.	.	.
CC1(C)CC(Nc2nccc(-c3cnn(-c4ccccc4)c3)n2)CC(C)(C)N1	.	.	47%	.	.	.
CC(C)(C)c1ccc(C(=O)NC(=S)NCC2CCCO2)cc1 (centres undefined)	-20%	1%[57.1 µM]	7.9µM*	32%	3	3%
N#CC1=C(N)OC2=C(C(=O)CC(c3ccc(Cl)cc3)C2)C1c1ccccc1Cl (centres undefined)	.	.	16µM*	.	.	.
O=C(Cc1cccs1)Nc1nnc(Cc2ccc(F)cc2)s1	.	40µM*	0%	.	.	.
C/C(=N/Nc1ccc2ccccc2c1)c1ccccc1	.	.	2µM*	.	.	.
N#Cc1c(/N=C/c2cccc(Br)c2)sc2c1CCCC2	.	.	-63%	.	.	.
CCOc1cc(C2Nc3ccccc3-c3nnc(SCc4ccccc4)nc3O2)ccc1OC (centres undefined)	-16%	17%	-2%	-6%	.	-5%
CCOC(=O)c1c(NC(=O)C2=C(C)NC(=S)NC2c2ccc(F)cc2)sc(C)c1C (centres undefined)	-7%	-14%	28µM*	?	2	-26%
CN1N=C(C(F)(F)F)CC1=O	-1%	-1%	?	51%	-2	-14%
Cc1cc(C(=O)COc2ccc3ccc(=O)oc3c2)c(C)n1Cc1cccs1	-18%	50µM*	3%	-47%	-25	-19%
Cc1cccc2cc(/C=N/NC(=O)c3ccncc3)c(Cl)nc12	22%	-8%	?	-1%	-1	-1%
CC(C)OCCCn1c(-c2ccc(Br)cc2)c[nH]c1=S	3%	20%	45µM*	127%	8	-22%
COCCN1CCCN(C(=O)c2cc(-c3ccc(F)cc3)n[nH]2)CC1	.	.	10%	.	.	.
O=C(O)c1ccc(O)c(O)c1	-5%	25µM*	-17%	?	-1	-7%
CC(C)(C)CC(=O)C(C#N)C(=O)Nc1ccccc1Cl (centres undefined)	.	.	-33%	.	.	.
CNC(=O)C(CC(C)C)NC(=O)Cc1nc(-c2cccs2)oc1C (centres undefined)	.	.	16%	.	.	.
CCC(C)NC(=O)c1cc(C(C)C)nc2c1cnn2C(C)C (centres undefined)	.	.	-18%	.	.	.
Cc1noc(/C=C/c2ccc(-c3ccccc3Cl)o2)c1[N+](=O)[O-]	13µM*	36%	.	?	3	420%
O=C(CCS(=O)(=O)c1ccccc1)Nc1ccc(Cl)cn1	-4%	32µM*	-24%	17%	-5	-17%
N#Cc1ccccc1CSc1nc(C(F)(F)F)nc2ccccc12	.	.	9%	.	.	.
C/C(=N\NC(N)=S)c1ccc2c(c1)OCCO2	-5%	34%	?	-4%[58.9 µM]	5	-17%
C/C(=N\NC(=O)c1cccs1)c1ccc(C)cc1	.	.	18%	.	.	.
O=C(/C=C/c1cnc2ccccc2n1)NC12CC3CC(CC(C3)C1)C2	3%	56µM*	?	2%	0	-17%

Screens from PubChem.
